Assay results: PubChem BioAssay (NCATS)
Results filed as inconclusive are left out. Entries that show only a call come without a potency. The source made the active and inactive calls. The call rests on the fitted dose curve; in most records, active means well fitted activation curve with a large enough effect in the signal ratio; inconclusive means small, poorly fitted or top-dose-only effect, or effect the other way, or a change in a side signal; inactive means flat fitted curve, though single readings scatter; the % refers to the signal ratio.

Assay: qHTS assay to identify small molecules that stimulate interleukin-8 (IL-8) secretion (AID 651758)
Conditions: HTRF ratio (665/615); series mostly up to 92.2 µM
Source text: National Center for Advancing Translational Sciences [NCATS]
NIH Chemical Genomics Center [NCGC]
National Institutes of Environmental Health Sciences [NIEHS]
National Toxicology Program [NTP]
Interleukin-8 is a 8 kDa chemokine produced by macrophages and other cells like epithelial cells that is often associated with inflammation. Interleukin-8 secretion is a key parameter in localized inflammation. There is a growing concern for some of environmental chemicals which may contribute the increasing the incidence of inflammation. A homogeneous IL-8 assay using Time Resolved fluorescence (HTRF) technology based on Time Resolved Fluorescent Resonance Energy Transfer (TR-FRET) allows to measure IL-8 secreted from the cells in a 1536-well plate format.
THP-1 cells were dispensed at 2000 cells/5ul/well in 1536-well white solid plates. After addition of 23 nl of compound, positive controls and DMSO only, the assay plates were incubated at 37 C for 16 hrs, followed by addition of 5 uL of mixture of cryptate labeled and XL665 labeled anti-IL-8 antibodies. After the assay plates were incubated at room temperature for 1-3 hrs, the plates were measured by an EnVision plate reader.
Potency means the concentration at half of the fitted maximal effect.

Q: With `Nc1ccc(C(=O)O)cc1` as the molecule, how does the Potency read?
A: inactive

Q: For `Oc1ccc(O)cc1`, which Potency is on record?
A: 66.8 µM (active)

Q: Which Potency does the source give for `Oc1c(I)cc(Cl)c2cccnc12` here?
A: inactive

Q: With `O=C1OC(c2ccc(O)cc2)(c2ccc(O)cc2)c2ccccc21` as the molecule, how does the Potency read?
A: inactive

Q: With `O=c1ccc2ccccc2o1` as the molecule, how does the Potency read?
A: inactive

Q: Which Potency does the source give for `Oc1ccc(Cl)cc1Sc1cc(Cl)ccc1O` here?
A: inactive

Q: Which Potency does the source give for `CC(O)C(=O)O` (stereo not given) here?
A: inactive

Q: With `O=C(O)CCCCC(=O)O` as the molecule, how does the Potency read?
A: inactive

Q: For `COC1=CC(=O)C[C@@H](C)[C@]12Oc1c(Cl)c(OC)cc(OC)c1C2=O`, which Potency is on record?
A: inactive

Q: Which Potency does the source give for `CN(C)/N=N/c1nc[nH]c1C(N)=O` here?
A: 75 µM (active)
